We go through 18 molecules from PubChem BioAssay (EPA / NIEHS).

Active and inactive are the calls of the source. How the source made its calls: active means hit-call score of the fitted dose curve at least 0.9, where 1 is the maximum; inactive means score below 0.9.

Read-out in experiment [1]: Macrophage colony-stimulating factor (MCSF), CSF1 (gene 1435)
The experiment can be described thus: BSK_hDFCGF_MCSF: BioMAP Diversity Plus: hDFCGF Assay for Macrophage colony-stimulating factor (MCSF) Biomarker Activity (AID 2283060). The following applies: primary human foreskin fibroblasts; actives raise or lower the signal. The essentials: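 M-CSF levels read by ELISA at 24 h post-dosing in human skin fibroblasts. Parallel cultures stained with SRB assessed cytotoxicity at the same time point; response fitted in both directions against the DMSO baseline.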

Experiment [2] can be described thus: BSK_hDFCGF_SRB: Viability Assessment in the BioMAP Diversity Plus: hDFCGF Assay (AID 2283061).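 Further: cells exposed to compound for 24 h before the read.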 The following applies: primary human foreskin fibroblasts. The gist of the method:
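Viability was read as total protein: after 10% TCA fixation, wells were stained with 0.1% sulforhodamine B and read at 560 nm. Primary human foreskin fibroblasts were dosed for 24 h, with bidirectional fitting versus DMSO.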

Read-out in experiment [3]: TIMP metallopeptidase inhibitor 1 (TIMP1), TIMP1 (gene 7076)
The experiment can be described thus: BSK_hDFCGF_TIMP1: BioMAP Diversity Plus: hDFCGF Assay for TIMP metallopeptidase inhibitor 1 (TIMP1) Biomarker Activity (AID 2283062). Conditions: primary human foreskin fibroblasts; actives raise or lower the signal. The gist of the method: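 TIMP-1 measured by ELISA 24 h after chemical dosing of primary human skin fibroblasts, with gain or loss fitted relative to DMSO. Parallel SRB staining (560 nm) monitored overt cytotoxicity.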

Read-out in experiment [4]: Monokine induced gamma interferon (MIG), CXCL9 (gene 4283)
The experiment can be described thus: BSK_hDFCGF_MIG: BioMAP Diversity Plus: hDFCGF Assay for Monokine induced gamma interferon (MIG) Biomarker Activity (AID 2283063). Conditions: primary human foreskin fibroblasts; actives raise or lower the signal. The gist of the method:
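Human primary foreskin fibroblasts in the hDFCGF system, exposed to test chemical for 24 h; MIG measured by ELISA. Bidirectional curve fitting against DMSO negative control as activity baseline.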

Read-out in experiment [5]: Matrix Metallopeptidase 1 (MMP1), MMP1 (gene 4312)
The experiment can be described thus: BSK_hDFCGF_MMP1: BioMAP Diversity Plus: hDFCGF Assay for Matrix Metallopeptidase 1 (MMP1) Biomarker Activity (AID 2283064). The following applies: primary human foreskin fibroblasts; actives raise or lower the signal. The essentials: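 Primary human foreskin fibroblasts exposed to chemicals for 24 h; MMP1 measured by ELISA. Cytotoxicity tracked by SRB staining in parallel cultures; bidirectional fit relative to DMSO.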

Read-out in experiment [6]: Vascular cell adhesion molecule 1 (VCAM1), VCAM1 (gene 7412)
The experiment can be described thus: BSK_hDFCGF_VCAM1: BioMAP Diversity Plus: hDFCGF Assay for Vascular cell adhesion molecule 1 (VCAM1) Biomarker Activity (AID 2283065).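 On AC50: VCAM-1 protein level quantified by ELISA after 24 h chemical exposure.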 The following applies: primary human foreskin fibroblasts; actives raise or lower the signal. The gist of the method: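 ELISA readout of VCAM-1 on human dermal fibroblast primary cultures, 24 h after chemical exposure. Gain or loss of signal fitted in both directions against DMSO baseline.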

Read-out in experiment [7]: Plasminogen activator inhibitor-1 (PAI1), SERPINE1 (gene 5054)
The experiment can be described thus: BSK_hDFCGF_PAI1: BioMAP Diversity Plus: hDFCGF Assay for Plasminogen activator inhibitor-1 (PAI1) Biomarker Activity (AID 2283066). The following applies: primary human foreskin fibroblasts; actives raise or lower the signal. The gist of the method: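 PAI-1 levels, determined by ELISA, served as the endpoint in human foreskin fibroblast cultures exposed to compound for 24 h, with DMSO as baseline.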

Read-out in experiment [8]: Intercellular Adhesion Molecule 1 (ICAM1), ICAM1 (gene 3383)
The experiment can be described thus: BSK_KF3CT_ICAM1: BioMAP Diversity Plus: KF3CT Assay for Intercellular Adhesion Molecule 1 (ICAM1) Biomarker Activity (AID 2283067). Conditions: primary human keratinocytes with fibroblasts; actives raise or lower the signal. The gist of the method:
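Cell-surface ICAM-1 was measured by ELISA 24 h after dosing primary human skin keratinocytes co-cultured with fibroblasts. Parallel SRB staining tracked overt cytotoxicity. Gain or loss of signal was fitted relative to DMSO.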

Read-out in experiment [9]: Interferon-gamma inducible Protein 10 (IP10), CXCL10 (gene 3627)
The experiment can be described thus: BSK_KF3CT_IP10: BioMAP Diversity Plus: KF3CT Assay for Interferon-gamma inducible Protein 10 (IP10) Biomarker Activity (AID 2283068). The following applies: primary human keratinocytes with fibroblasts; actives raise or lower the signal. The gist of the method: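 ELISA read-out of IP-10 after 24 h chemical dosing of human skin primary co-culture (keratinocytes, foreskin fibroblasts). Gain or loss of signal relative to DMSO, bidirectional curve fit.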

A short description of experiment [10]: BSK_KF3CT_SRB: Viability Assessment in the BioMAP Diversity Plus: KF3CT Assay (AID 2283069).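 Further: total protein by sulforhodamine B staining as a cytotoxicity measure; read 24 h after compound addition.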 Conditions: primary human keratinocytes with fibroblasts. The gist of the method: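 Human keratinocyte and foreskin fibroblast co-culture exposed to chemical for 24 h. Total protein measured in parallel cultures by 0.1% sulforhodamine B staining after 10% TCA fixation, read at 560 nm; bidirectional fit relative to DMSO.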

`CNc1cnn(-c2cccc(C(F)(F)F)c2)c(=O)c1Cl`: the outcome in experiment [1], in experiment [2], in experiment [3], in experiment [4], in experiment [5] and in experiment [6] was inactive. Besides, the outcome in experiment [7], in experiment [8], in experiment [9] and in [10] was inactive.

Turning to `CCOP(=S)(OCC)Oc1cc(C)nc(C(C)C)n1`, the outcome in [1], in [2], in [3], in [4], in experiment [5] and in experiment [6] was inactive. Also, the result in [7], in experiment [8], in experiment [9] and in experiment [10] was inactive.

With `COP(=O)(NC(C)=O)SC` (stereo not drawn), the result in experiment [1], in experiment [2], in experiment [3], in experiment [4], in [5] and in experiment [6] was inactive. The outcome in experiment [7], in experiment [8], in [9] and in experiment [10] was inactive.

Take `Nc1nc(N)nc(NC2CC2)n1`: the outcome in [1], in experiment [2], in [3], in experiment [4], in [5] and in experiment [6] was inactive. The outcome in experiment [7], in [8], in experiment [9] and in [10] was inactive.

Turning to `CCC(=NOC/C=C/Cl)C1=C(O)CC(C2CCOCC2)CC1=O` (stereo not drawn), the outcome in [1], in [2], in experiment [3], in [4], in [5] and in experiment [6] was inactive. The result in experiment [7], in [8], in experiment [9] and in experiment [10] was inactive.

For the molecule `CCOP(=S)(OCC)Oc1ccc2c(C)c(Cl)c(=O)oc2c1`, the AC50 in experiment [1] is 13.6 µM (active); in experiment [5], 5.06 µM (active); in experiment [6], 31.3 µM (active). The result in experiment [2], in [3], in experiment [4], in experiment [7], in experiment [8] and in experiment [9] was inactive. In addition, the outcome in [10] was inactive.

Regarding `CCOP(=S)(Oc1cnc(C(C)(C)C)nc1)OC(C)C` (stereo not drawn), the AC50 in experiment [1] was 20 µM (active); in experiment [2], 37 µM (active); in experiment [4] it was 31.6 µM (active); in [6], 26.8 µM (active); in experiment [9] it was 18.4 µM (active); in [10] it was 31.4 µM (active). For the same molecule, the outcome in experiment [3], in experiment [5], in experiment [7] and in experiment [8] was inactive.

For the molecule `CCOP(=O)(OCC)Oc1cc(C)nc(C(C)C)n1`, the AC50 is 34.3 µM (active) in [1], 14.9 µM (active) in experiment [3], 20 µM (active) in experiment [5] and 7.42 µM (active) in experiment [7]. The result in experiment [2], in [4], in experiment [6], in experiment [8], in experiment [9] and in experiment [10] was inactive.

As for `C[Si](Cn1cncn1)(c1ccc(F)cc1)c1ccc(F)cc1`, the outcome in [1], in [2], in experiment [3], in experiment [4], in [5] and in experiment [6] was inactive. For the same molecule, the outcome in [7], in [8], in [9] and in experiment [10] was inactive.

`CC(C)[C@H](C(=O)O[C@H](C#N)c1cccc(Oc2ccccc2)c1)c1ccc(Cl)cc1`: the outcome in experiment [1], in experiment [2], in experiment [3], in [4], in [6] and in experiment [7] was inactive. The result in [8] and in experiment [10] was inactive. Further, the AC50 in experiment [5] is 3.97 µM (active).

Consider `CCNc1nc(Cl)nc(NC(C)(C)C#N)n1`, for which the result in experiment [1], in experiment [2], in experiment [3], in [4], in [5] and in experiment [6] was inactive. Also, the outcome in [8], in experiment [9] and in experiment [10] was inactive. The AC50 in experiment [7] is 10.6 µM (active).

Take `CNC(=O)Oc1cccc2c1OC(C)(C)O2`: the result in [1], in [2], in [3], in experiment [4], in experiment [5] and in experiment [6] was inactive. The outcome in experiment [7], in [8], in [9] and in experiment [10] was inactive.

For the molecule `CCOP(=S)(OCC)Oc1ccc([N+](=O)[O-])cc1`, the half-maximal activity concentration (AC50) in experiment [1] is 9.79 µM (active); in experiment [6] it was 20 µM (active); in [7], 20 µM (active); in [9], 32.7 µM (active). Moreover, the result in experiment [2], in [3], in [4], in [5], in [8] and in [10] was inactive.

For `CC(COc1ccc(Oc2ccccc2)cc1)Oc1ccccn1` (stereo not drawn), the result in experiment [1], in experiment [2], in experiment [3], in experiment [4], in experiment [5] and in experiment [6] was inactive. Besides, the result in [7], in experiment [8], in [9] and in experiment [10] was inactive.

`CCc1cccc(C)c1N(C(=O)CCl)C(C)COC` (stereo not drawn): the result in [1], in experiment [2], in experiment [3], in experiment [4], in experiment [5] and in [6] was inactive. The result in [8] and in experiment [10] was inactive. Further, the AC50 in [9] is 33.2 µM (active).

For the molecule `CSc1nnc(C(C)(C)C)c(=O)n1N`, the outcome in [1], in [2], in [4], in [5], in [6] and in experiment [7] was inactive. The result in experiment [8], in [9] and in experiment [10] was inactive. Moreover, in experiment [3], the AC50 was 30.4 µM (active).

As for `COP(=O)(OC)SCn1c(=O)oc2cc(Cl)cnc21`, the AC50 in [1] was 10.4 µM (active); in [2], 13.8 µM (active); in experiment [3] it was 12 µM (active); in experiment [4], 19.3 µM (active); in experiment [5], 30.6 µM (active); in [6] it was 16.3 µM (active). The AC50 is 17 µM (active) in [7], 18 µM (active) in [8], 16.5 µM (active) in experiment [9] and 14.9 µM (active) in experiment [10].

`CC(Oc1cccc(Cl)c1)C(=O)O` (stereo not drawn): the outcome in [1], in [2], in experiment [3], in [4], in experiment [5] and in [6] was inactive. Also, the outcome in experiment [7], in experiment [8], in experiment [9] and in experiment [10] was inactive.
